Test results taken from PubChem BioAssay (NCI).
About 83,000 compounds went through this panel and 20% of them were active in at least one assay; those are over-represented in the sample as a whole.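 A percent growth of 40 corresponds to 60% growth inhibition; 0 means no net growth; -100 means all cells died. Active threshold: below 10.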 Active and inactive are the calls of the source.

Key:
Assay in all cases: NCI-60 one-dose screen, 48 h (100 = growth as untreated, 0 = no growth, -100 = all killed)
Details in all cases: 10 µM unless noted
[1] = system: DU-145 prostate
[2] = system: K-562 leukemia
[3] = system: MALME-3M melanoma
[4] = system: MDA-MB-231 breast
[5] = system: RXF 393 renal
[6] = system: SF-268 CNS
[7] = system: SF-295 CNS
[8] = system: SF-539 CNS
[9] = system: UACC-257 melanoma
[10] = system: M14 melanoma
[11] = system: HCT-15 colon
[12] = system: SNB-75 CNS
[13] = system: SNB-19 CNS
[14] = system: U251 CNS
[15] = system: PC-3 prostate
[16] = system: SK-MEL-5 melanoma
[17] = system: UACC-62 melanoma
[18] = system: LOX IMVI melanoma
[19] = system: SK-MEL-28 melanoma
[20] = system: HT29 colon

Measured: growth

COc1ccc(/C=C/C(c2cc(OC)c(OC)c(OC)c2)n2cncn2)cc1 (stereo not drawn)
inactive: [1] 61.2% | [2] 17.7% | [3] 61.3% | [4] 50.1% | [5] 46.5% | [6] 57.1% | [7] 22.5% | [8] 56.5% | [9] 46.4% | [10] 17.9% | [11] 31.1% | [12] 51.3% | [13] 49% | [14] 31.8% | [15] 31.2% | [16] 33% | [17] 33.8% | [18] 50%

CC(C)=CCNc1ncnc2c1ncn2C1OC(CO)C(O)C1O (stereo not drawn)
inactive: [3] 32.4% [1 mM] | [9] 92.7% [1 mM] | [10] 26.9% [1 mM] | [13] 13.5% [1 mM] | [14] 35.2% [1 mM] | [16] 49.4% [1 mM] | [17] 27.5% [1 mM] | [19] 79.5% [1 mM]
active: [1] -89.4% [1 mM] | [2] 7.4% [1 mM] | [4] -54.7% [1 mM] | [5] -71.2% [1 mM] | [6] 4.72% [1 mM] | [7] -24.2% [1 mM] | [8] -41.8% [1 mM] | [11] -49.7% [1 mM] | [12] -32.6% [1 mM] | [15] -25.8% [1 mM] | [18] -96.7% [1 mM]

C=C(C)[C@@H]1CCC[C@]2(C(=O)O)CC[C@]3(C)[C@@H](CC[C@@H]4[C@@]5(C)C/C(=C/c6ccncc6)C(=O)C(C)(C)[C@@H]5CC[C@]43C)[C@@H]12
inactive: [1] 32.9% | [2] 13.7% | [3] 72% | [4] 12.2% | [5] 34.4% | [6] 52.1% | [7] 27.2% | [8] 26.3% | [9] 57.9% | [10] 45.8% | [12] 52.6% | [13] 46.1% | [14] 17% | [15] 27.4% | [16] 10.6% | [17] 26.8% | [19] 48.4%
active: [11] 5.49% | [18] -9.49%

CC1=C2[C@@H](CC1)[C@]1(C)O[C@@](C3CCCCC3)(C[C@H]1OC(=O)CO)[C@H]2OC(=O)/C=C/c1ccccc1
inactive: [1] 89.3% | [2] 63.5% | [3] 79.5% | [4] 86.4% | [5] 39.9% | [6] 31.9% | [7] 86.5% | [8] 102% | [9] 84.5% | [10] 91.6% | [11] 77.9% | [12] 72.6% | [13] 91.4% | [14] 73.9% | [15] 53.2% | [16] 87.3% | [17] 62.5% | [18] 82.6% | [19] 101%

CN1CCN(CCOc2ccc(-c3cnc4c(-c5cccc(F)c5F)cnn4c3)cc2)CC1
active: [1] 8.58% | [2] -31.3% | [3] -44% | [7] -3.66% | [8] -72.5% | [9] -19.1% | [10] -78.9% | [11] -8.62% | [13] 8.04% | [14] -32.4% | [16] -32.4% | [17] -36.1% | [18] -95.8% | [19] -18.7%
inactive: [4] 85% | [5] 97% | [6] 25.3% | [12] 115% | [15] 90.5%

CCOC(=O)C1=C(C)/C(=C\c2[nH]c(C)c(C(=O)OCC)c2C)N=C1C
active: [18] 1.05%
inactive: [1] 96.2% | [2] 106% | [3] 94.6% | [4] 82.8% | [5] 101% | [6] 79.1% | [7] 96.9% | [8] 101% | [9] 88.9% | [10] 95.9% | [11] 91.4% | [12] 89.1% | [13] 89.7% | [14] 74.1% | [15] 84.6% | [16] 97.4% | [17] 90.9% | [19] 88.3%

O=C(NC1CC(F)C1)c1cc2cccnc2n1-c1ccc(Cl)c(Cl)c1 (stereo not drawn)
inactive: [1] 106% | [2] 96.3% | [3] 113% | [4] 96.5% | [5] 102% | [6] 91.6% | [7] 95.1% | [8] 98% | [9] 96.9% | [10] 111% | [11] 96.6% | [12] 89.1% | [13] 95.2% | [14] 93.9% | [16] 98.9% | [17] 83.7% | [18] 89.6% | [19] 117%

N=C(N)c1ccc(-c2ccc(-c3ccccc3)s2)cc1
inactive: [1] 29.5% | [3] 97.2% | [4] 10.3% | [5] 78.7% | [6] 76.4% | [7] 40.6% | [8] 78.5% | [9] 103% | [10] 81.1% | [12] 108% | [13] 50.1% | [15] 51.3% | [16] 95.5% | [17] 94.9% | [19] 113%
active: [2] 1.35% | [11] -28.3% | [14] 9.73% | [18] -70.2%

COc1cc(/C=C/C(=O)c2ccc(-n3cc(CN4CCN(c5cc6c(cc5F)c(=O)c(C(=O)O)cn6C5CC5)CC4)nn3)cc2)ccc1O
inactive: [1] 77.5% | [2] 40.5% | [3] 94.5% | [4] 73.6% | [5] 70.9% | [6] 56.4% | [7] 80.2% | [8] 60.1% | [9] 87.7% | [10] 79% | [11] 71.7% | [12] 89.2% | [13] 53.8% | [14] 34.3% | [15] 74% | [16] 78.7% | [17] 61.2% | [18] 36.9% | [19] 95.8%

CC(=O)OC[C@]12CC[C@@H]([C@@H](C)c3nnc(-c4ccncc4)o3)[C@@H]1[C@H]1CC[C@@H]3[C@@]4(C)CC[C@H](OC(C)=O)C(C)(C)[C@@H]4CC[C@@]3(C)[C@]1(C)CC2
inactive: [1] 102% | [2] 46.4% | [3] 99.7% | [4] 76.3% | [5] 104% | [6] 92% | [7] 74.9% | [8] 94.2% | [9] 75.3% | [10] 91% | [11] 77.5% | [12] 103% | [13] 82.7% | [14] 64.1% | [15] 33.5% | [16] 74.3% | [17] 58.2% | [18] 77.2% | [19] 92.8%

COc1cc(C2C(C(=O)OCc3ccccc3)=C(C)NC(C)=C2C(=O)OCc2ccccc2)cc(OC)c1OC
active: [5] -18.5% | [15] 9.87% | [16] 8.07%
inactive: [1] 53.9% | [2] 20.3% | [3] 18% | [4] 31.9% | [6] 37.6% | [7] 15.4% | [8] 41.3% | [9] 19.5% | [10] 21.9% | [11] 23.4% | [12] 46.2% | [13] 42.5% | [14] 31.3% | [17] 30.2% | [18] 29.9% | [19] 41.1%

COc1cc(-c2nc3cc(Cl)c(Cl)cc3[nH]2)ccc1OCC(=O)N=Nc1c(O)[nH]c2ccc(Cl)cc12
inactive: [11] 58.4%
active: [1] 6.51% | [2] -11.7% | [3] -16.4% | [4] -43.8% | [5] -6.73% | [6] -24.5% | [7] -18% | [8] -36% | [9] 7.43% | [10] -35.8% | [12] 6.76% | [13] 9.74% | [14] -89.4% | [15] 0.522% | [16] -62.9% | [17] -11.7% | [18] -83.5% | [19] -2.83%

Cc1nc2cc(O)c(O)cc2cc1Oc1ccc(NC(=O)Nc2ccc(Cl)c(Cl)c2)cc1
inactive: [1] 60.3% | [2] 53.9% | [3] 85.2% | [4] 45% | [5] 20.4% | [6] 65.5% | [7] 95.9% | [8] 56.9% | [9] 88.5% | [10] 80.7% | [11] 37.2% | [20] 48% | [12] 75.8% | [13] 49% | [15] 39.3% | [17] 84.5% | [19] 79.1%
active: [16] -42.2% | [18] 0.463%

CSC1=Nc2c(c(C)c(-c3ccccc3)n2CCCC(=O)O)C2=NC(=O)C[C@H](C)N12
inactive: [1] 115% | [2] 101% | [3] 102% | [4] 138% | [5] 106% | [6] 110% | [7] 106% | [8] 85.5% | [9] 108% | [10] 102% | [11] 127% | [12] 79.7% | [13] 101% | [14] 103% | [15] 97.6% | [16] 92.4% | [17] 107% | [18] 94.9% | [19] 105%

CN1CCN(C(=S)SCCCCOc2cc(=O)oc3ccccc23)CC1
inactive: [1] 90.6% | [2] 64.3% | [3] 93.3% | [4] 89.1% | [5] 99.5% | [6] 87.7% | [7] 77.7% | [8] 98.9% | [9] 85% | [10] 103% | [11] 88.3% | [12] 93.8% | [13] 94.7% | [14] 87% | [15] 72.7% | [16] 69.5% | [17] 73.9% | [18] 93.9% | [19] 109%
